In PubChem BioAssay (NCI) one finds growth data, which are given here for 6 compounds.

Assay in all cases: NCI-60 one-dose screen, 48 h (100 = growth as untreated, 0 = no growth, -100 = all killed)
For one test, the system named is NCI-H23 lung. The settings on record: 10 µM unless noted.
Another test has as its system NCI-H226 lung. The settings on record: 10 µM unless noted.
A further test concerns NCI-H322M lung. The settings on record: 10 µM unless noted.
In another test the test system is HOP-62 NSCLC. The settings on record: 10 µM unless noted.
In the next test the test system is NCI-H460 lung. The settings on record: 10 µM unless noted.
Another test deals with HOP-92 NSCLC.
The subject of a further test is NCI-H522 lung. Conditions: 10 µM unless noted.
Another test relates to A549/ATCC NSCLC. Conditions: 10 µM unless noted.
In another test the test system is 786-0 renal. Conditions: 10 µM unless noted.
For another test, the system named is COLO 205 colon. Conditions: 10 µM unless noted.
In the next test the test system is DU-145 prostate. Conditions: 10 µM unless noted.
Another test has as its system K-562 leukemia. Conditions: 10 µM unless noted.
For another test, the system named is MALME-3M melanoma. Conditions: 10 µM unless noted.
A further test has as its system MDA-MB-231 breast. Conditions: 10 µM unless noted.
The subject of another test is RXF 393 renal. Conditions: 10 µM unless noted.
For a further test, the system named is SF-268 CNS. Conditions: 10 µM unless noted.
Another test relates to SF-295 CNS. Conditions: 10 µM unless noted.
A further test has as its system SF-539 CNS. Conditions: 10 µM unless noted.
The subject of the next test is UACC-257 melanoma. Conditions: 10 µM unless noted.
For a further test, the system named is M14 melanoma. Conditions: 10 µM unless noted.

Compounds without any hit were thinned out: in the full panel of roughly 83,000, 20% have a hit.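 Testing used 96-well plates and a 48-hour single-concentration exposure. Example: -40 means 40% of the starting cells died.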 A number with no mark means an inactive call. Active and inactive are the calls of the source. How the source made its calls: active means growth percent below 10; inactive means the rest.

As to `Cc1c(N)nc([C@H](CC(N)=O)NC[C@H](N)C(N)=O)nc1C(=O)N[C@H](C(=O)N[C@H](C)[C@@H](O)[C@H](C)C(=O)N[C@H](C(=O)NCCc1nc(-c2nc(C(=O)NCCC[S+](C)C)cs2)cs1)[C@@H](C)O)C(OC1OC(CO)C(O)C(O)C1OC1OC(CO)C(O)C(OC(N)=O)C1O)c1cnc[nH]1` (stereo not given in full), the growth with NCI-H23 lung is 37.9% [2.5 µM]; with NCI-H226 lung it was 37.2% [2.5 µM]; in the test with NCI-H322M lung, 97.1% [2.5 µM]; in the test with HOP-62 NSCLC it was 43.9% [2.5 µM]; in the test on NCI-H460 lung, 23.1% [2.5 µM]; with HOP-92 NSCLC (2.5 µM), -4.74% (active). In addition, the growth in the test with NCI-H522 lung was 57.3% [2.5 µM]; with A549/ATCC NSCLC, 52.9% [2.5 µM]; in the test on 786-0 renal, 27.9% [2.5 µM]; in the test with COLO 205 colon, 87.7% [2.5 µM]; in the test on DU-145 prostate it was 58.7% [2.5 µM]; in the test with K-562 leukemia it was 65.8% [2.5 µM]. The growth in the test on MALME-3M melanoma was 45.9% [2.5 µM]; in the test with MDA-MB-231 breast, 99.2% [2.5 µM]; in the test with RXF 393 renal it was 20.5% [2.5 µM]; in the test on SF-268 CNS it was 61.6% [2.5 µM]; with SF-295 CNS it was 8.69% [2.5 µM] (active); in the test on SF-539 CNS, -48.7% [2.5 µM] (active). The growth in the test on UACC-257 melanoma was 31.9% [2.5 µM].
For `C[C@H]1CCC/C=C/[C@@H]2C[C@H](O)C[C@H]2[C@H](O)/C=C/C(=O)O1`, the growth in the test with NCI-H23 lung is -1.79% (active); with NCI-H226 lung, -36.3% (active); in the test on NCI-H322M lung, 5.77% (active); with HOP-62 NSCLC, 4.67% (active); in the test with NCI-H460 lung it was 8.73% (active); with NCI-H522 lung, -43.6% (active). The growth with A549/ATCC NSCLC is 13.1%; in the test on 786-0 renal it was -37.3% (active); in the test with COLO 205 colon, -75.4% (active); with DU-145 prostate it was -7.84% (active); with K-562 leukemia, 5.56% (active); in the test on MALME-3M melanoma, -73% (active). Moreover, the growth was -68% (active) with MDA-MB-231 breast; 11% in the test with RXF 393 renal; 10.3% in the test on SF-268 CNS; 20.9% with SF-295 CNS; 27.1% with SF-539 CNS; 13.1% in the test with UACC-257 melanoma. Moreover, in the test with M14 melanoma, the growth was -9.75% (active).
As to `COC1CC(CC2CCC(C)C(C(C)C(=O)O)O2)OC2(OC(C)(C3CCC(C)(C4OC(C5OC(O)(CO)C(C)CC5C)CC4C)O3)CC2C)C1C` (stereo not given), the growth is 9.19% (active) with NCI-H23 lung; 22% in the test with NCI-H226 lung; 9.36% (active) in the test with NCI-H322M lung; 10.1% in the test with HOP-62 NSCLC; 4.73% (active) in the test on NCI-H460 lung; -55.7% (active) in the test with NCI-H522 lung. Besides, the growth is 7.35% (active) in the test on A549/ATCC NSCLC; 6.74% (active) in the test on 786-0 renal; -12% (active) with COLO 205 colon; 17.5% in the test on DU-145 prostate; -67.6% (active) in the test with K-562 leukemia; -96% (active) in the test on MALME-3M melanoma. Moreover, the growth with MDA-MB-231 breast was -21.7% (active); in the test with RXF 393 renal, 28%; in the test with SF-268 CNS, 10.7%; in the test on SF-295 CNS, -39.2% (active); in the test with SF-539 CNS, -49.1% (active); in the test with UACC-257 melanoma it was 7.33% (active). Moreover, the growth with M14 melanoma is -71.9% (active).
As to `Cc1cc(N=Nc2ccccc2C)ccc1N`, the growth was 79.6% in the test with NCI-H23 lung; 71.1% in the test with NCI-H226 lung; 89.2% in the test on NCI-H322M lung; 69.3% with HOP-62 NSCLC; 80.7% in the test with NCI-H460 lung; 48.8% in the test with HOP-92 NSCLC (10 µM). The growth with NCI-H522 lung is 57.6%; in the test with A549/ATCC NSCLC it was 47.6%; in the test with 786-0 renal, -13.5% (active); in the test with COLO 205 colon it was 111%; in the test on DU-145 prostate it was 68.1%; in the test with K-562 leukemia, 65.7%. The growth is 68.6% in the test on MALME-3M melanoma; 75.1% in the test with MDA-MB-231 breast; 99.6% with RXF 393 renal; 47.3% in the test on SF-268 CNS; 83.9% in the test with SF-295 CNS; 48.9% with SF-539 CNS. The growth with UACC-257 melanoma is 132%.
On to `CCOC(=O)C(NC(=O)C(Cc1ccc(N(CCCl)CCCl)cc1)NC(C)=O)C(C)C` (stereo not given), for which the growth with NCI-H23 lung was 81%; in the test with NCI-H226 lung it was 90.8%; in the test on NCI-H322M lung, 95.4%; in the test on HOP-62 NSCLC, 83.5%; in the test on NCI-H460 lung it was 49.9%; in the test on HOP-92 NSCLC (10 µM), 98.7%. Also, the growth with NCI-H522 lung is 64.1%; in the test with A549/ATCC NSCLC, 56%; in the test on 786-0 renal, 88.6%; in the test on COLO 205 colon, 66.5%; in the test with DU-145 prostate it was 99.7%; with K-562 leukemia, 85.6%. For the same compound, the growth with MALME-3M melanoma is 91.7%; in the test with MDA-MB-231 breast, 96.8%; in the test on RXF 393 renal it was 96.4%; in the test on SF-268 CNS, 71.5%; in the test with SF-295 CNS it was 86%; in the test on SF-539 CNS, 77.3%. The growth was 87.2% in the test with UACC-257 melanoma and 84.1% in the test with M14 melanoma.
Take `CN1CCN(c2ccc([N+](=O)[O-])c3no[n+]([O-])c23)CC1`: the growth was -24.1% (active) in the test with NCI-H23 lung; -71.9% (active) in the test on NCI-H226 lung; -24.2% (active) with NCI-H322M lung; -98.3% (active) in the test with HOP-62 NSCLC; -61.4% (active) with NCI-H460 lung; -23.1% (active) in the test on HOP-92 NSCLC (10 µM). Further, the growth was -92.1% (active) with NCI-H522 lung; -48.7% (active) with A549/ATCC NSCLC; -78.6% (active) in the test on 786-0 renal; -83.3% (active) in the test with COLO 205 colon; -27.4% (active) in the test with DU-145 prostate; -18.4% (active) in the test on K-562 leukemia. Also, the growth is -78.8% (active) with MALME-3M melanoma; -32.1% (active) with MDA-MB-231 breast; -92.8% (active) in the test with RXF 393 renal; -41.4% (active) in the test on SF-268 CNS; -52% (active) in the test with SF-295 CNS; -95.6% (active) in the test on UACC-257 melanoma. Besides, in the test with M14 melanoma, the growth is -65.2% (active).
